Assay results reported in the supplement of paper PMC11732987, “Enantioselective OTUD7B fragment discovery through chemoproteomics screening and high-throughput optimisation” (Communications Chemistry, 2025).

Columns and labels:
Assay in all cases: log2 ratio of Biotin-Ahx-Ub-VS probe labelling (fragment/DMSO); higher = less target engagement (more negative = stronger competition), active = hit call of the paper (q ≤ 0.05, log2 ratio ≤ -1)
Details in all cases: compound concentration: 200 uM; treatment time: 3 h
OTUD6B = biological target: T1, OTUD6B (UniProt Q8N6M0)
T1 sequence (whole entry): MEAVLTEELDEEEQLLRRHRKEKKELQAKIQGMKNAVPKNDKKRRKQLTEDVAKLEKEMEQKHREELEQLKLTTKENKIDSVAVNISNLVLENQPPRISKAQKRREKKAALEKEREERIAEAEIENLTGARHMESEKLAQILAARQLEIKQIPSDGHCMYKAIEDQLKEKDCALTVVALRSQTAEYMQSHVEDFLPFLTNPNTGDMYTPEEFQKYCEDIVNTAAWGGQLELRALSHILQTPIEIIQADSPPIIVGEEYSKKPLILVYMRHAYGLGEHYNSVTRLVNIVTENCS
Procedure, shortened: (§1)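 Fragment (200 µM) or vehicle was incubated for 3 h with triplicate HEK293T lysate samples of 495 µg, which were then treated with Biotin-Ahx-Ub-VS at 0.5 µM final for 1 h. Labelled DUBs were enriched on NeutrAvidin, digested with LysC and trypsin, and analysed by diaPASEF LC-MS/MS. Values are average log2 fragment/vehicle ratios from an unpaired t-test on global-median-normalised Spectronaut label-free quantities, using proteins with ≥2 unique peptides.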

OTUD7B = biological target: T2, OTUD7B (UniProt Q6GQQ9)
T2 sequence (whole entry): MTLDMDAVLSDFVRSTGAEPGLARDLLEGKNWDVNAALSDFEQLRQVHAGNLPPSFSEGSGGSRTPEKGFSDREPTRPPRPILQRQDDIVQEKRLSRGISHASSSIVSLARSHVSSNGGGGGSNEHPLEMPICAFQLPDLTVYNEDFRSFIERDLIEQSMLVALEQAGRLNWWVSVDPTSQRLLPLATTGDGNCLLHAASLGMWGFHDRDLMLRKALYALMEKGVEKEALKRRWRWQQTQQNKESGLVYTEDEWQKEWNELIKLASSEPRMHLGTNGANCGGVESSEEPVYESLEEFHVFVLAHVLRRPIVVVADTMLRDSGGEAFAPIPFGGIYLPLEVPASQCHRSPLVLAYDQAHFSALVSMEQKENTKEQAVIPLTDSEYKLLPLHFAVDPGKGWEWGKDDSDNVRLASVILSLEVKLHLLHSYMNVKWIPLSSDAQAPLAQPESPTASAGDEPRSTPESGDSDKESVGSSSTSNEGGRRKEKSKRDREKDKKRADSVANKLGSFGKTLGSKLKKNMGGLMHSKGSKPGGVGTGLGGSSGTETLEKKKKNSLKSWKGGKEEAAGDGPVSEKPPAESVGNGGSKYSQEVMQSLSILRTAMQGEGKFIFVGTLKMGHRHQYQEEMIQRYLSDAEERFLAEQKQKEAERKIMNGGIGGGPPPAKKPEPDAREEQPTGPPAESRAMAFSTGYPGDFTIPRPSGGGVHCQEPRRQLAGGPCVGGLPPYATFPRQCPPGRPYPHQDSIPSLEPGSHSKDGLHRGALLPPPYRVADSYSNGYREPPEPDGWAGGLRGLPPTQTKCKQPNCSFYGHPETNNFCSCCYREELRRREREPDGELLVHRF
Procedure, shortened: as §1

PRPF8 = PRPF8 (UniProt Q6P2Q9)
Procedure, shortened: as §1

PSMD7 = biological target: T3, PSMD7 (UniProt P51665)
T3 sequence (whole entry): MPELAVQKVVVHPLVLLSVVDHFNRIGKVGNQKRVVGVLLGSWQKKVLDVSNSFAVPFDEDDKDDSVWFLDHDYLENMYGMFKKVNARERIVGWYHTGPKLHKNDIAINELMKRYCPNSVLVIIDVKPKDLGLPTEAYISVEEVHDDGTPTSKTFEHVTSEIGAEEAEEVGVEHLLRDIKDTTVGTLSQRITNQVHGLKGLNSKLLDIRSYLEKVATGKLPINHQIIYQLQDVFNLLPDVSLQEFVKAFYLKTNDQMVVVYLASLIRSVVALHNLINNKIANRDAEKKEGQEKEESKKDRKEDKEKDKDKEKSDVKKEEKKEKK
Procedure, shortened: as §1

UCHL1 = UCHL1 (UniProt P09936)
Sequence of UCHL1 (P09936 whole entry, looked up): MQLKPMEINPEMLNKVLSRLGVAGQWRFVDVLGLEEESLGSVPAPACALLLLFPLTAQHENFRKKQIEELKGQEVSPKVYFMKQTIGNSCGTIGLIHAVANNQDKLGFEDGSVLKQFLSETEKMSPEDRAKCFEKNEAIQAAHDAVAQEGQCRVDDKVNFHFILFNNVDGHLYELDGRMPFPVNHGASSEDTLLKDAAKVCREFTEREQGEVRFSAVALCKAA
Procedure, shortened: as §1

UCHL3 = biological target: T4, UCHL3 (UniProt P15374)
T4 sequence (whole entry): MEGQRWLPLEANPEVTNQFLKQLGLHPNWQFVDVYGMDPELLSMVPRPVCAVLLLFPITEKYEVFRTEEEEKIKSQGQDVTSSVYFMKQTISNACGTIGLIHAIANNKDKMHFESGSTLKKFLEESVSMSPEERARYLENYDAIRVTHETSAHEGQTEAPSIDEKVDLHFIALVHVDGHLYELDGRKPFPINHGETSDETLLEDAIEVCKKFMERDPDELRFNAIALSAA
Procedure, shortened: as §1

UCHL5 = biological target: T5, UCHL5 (UniProt Q9Y5K5)
T5 sequence (whole entry): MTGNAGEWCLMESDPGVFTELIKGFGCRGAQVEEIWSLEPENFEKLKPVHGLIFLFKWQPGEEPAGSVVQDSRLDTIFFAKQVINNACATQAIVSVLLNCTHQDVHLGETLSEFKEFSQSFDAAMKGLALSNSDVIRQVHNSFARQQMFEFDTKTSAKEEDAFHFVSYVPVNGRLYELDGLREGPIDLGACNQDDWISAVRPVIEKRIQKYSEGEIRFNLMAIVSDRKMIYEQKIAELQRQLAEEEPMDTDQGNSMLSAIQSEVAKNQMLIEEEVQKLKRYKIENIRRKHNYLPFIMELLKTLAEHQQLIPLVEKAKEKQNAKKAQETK
Procedure, shortened: as §1

USP10 = USP10 (UniProt Q14694)
Sequence of USP10 (Q14694 whole entry): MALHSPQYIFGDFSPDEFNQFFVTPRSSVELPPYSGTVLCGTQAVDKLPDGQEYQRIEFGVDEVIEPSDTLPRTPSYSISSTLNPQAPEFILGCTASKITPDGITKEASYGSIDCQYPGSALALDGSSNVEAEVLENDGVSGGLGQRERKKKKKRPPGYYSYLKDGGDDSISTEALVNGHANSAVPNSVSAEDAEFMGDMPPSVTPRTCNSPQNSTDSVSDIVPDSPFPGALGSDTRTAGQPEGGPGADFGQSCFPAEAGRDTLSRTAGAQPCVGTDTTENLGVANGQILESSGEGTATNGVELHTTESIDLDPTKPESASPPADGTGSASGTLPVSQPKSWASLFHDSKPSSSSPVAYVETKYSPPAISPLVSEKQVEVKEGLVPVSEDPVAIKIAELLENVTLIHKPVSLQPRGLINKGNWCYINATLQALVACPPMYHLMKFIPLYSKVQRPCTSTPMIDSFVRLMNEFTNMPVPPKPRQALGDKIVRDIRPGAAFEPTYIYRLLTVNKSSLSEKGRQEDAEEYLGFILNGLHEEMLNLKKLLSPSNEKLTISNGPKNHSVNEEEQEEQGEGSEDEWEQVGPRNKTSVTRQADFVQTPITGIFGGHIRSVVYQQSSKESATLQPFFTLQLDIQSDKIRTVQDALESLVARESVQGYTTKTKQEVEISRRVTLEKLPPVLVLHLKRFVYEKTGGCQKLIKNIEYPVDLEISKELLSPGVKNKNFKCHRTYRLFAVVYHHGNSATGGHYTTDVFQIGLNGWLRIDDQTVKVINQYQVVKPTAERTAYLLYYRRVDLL
Procedure, shortened: as §1

USP15 = biological target: T6, USP15 (UniProt Q9Y4E8)
T6 sequence (whole entry): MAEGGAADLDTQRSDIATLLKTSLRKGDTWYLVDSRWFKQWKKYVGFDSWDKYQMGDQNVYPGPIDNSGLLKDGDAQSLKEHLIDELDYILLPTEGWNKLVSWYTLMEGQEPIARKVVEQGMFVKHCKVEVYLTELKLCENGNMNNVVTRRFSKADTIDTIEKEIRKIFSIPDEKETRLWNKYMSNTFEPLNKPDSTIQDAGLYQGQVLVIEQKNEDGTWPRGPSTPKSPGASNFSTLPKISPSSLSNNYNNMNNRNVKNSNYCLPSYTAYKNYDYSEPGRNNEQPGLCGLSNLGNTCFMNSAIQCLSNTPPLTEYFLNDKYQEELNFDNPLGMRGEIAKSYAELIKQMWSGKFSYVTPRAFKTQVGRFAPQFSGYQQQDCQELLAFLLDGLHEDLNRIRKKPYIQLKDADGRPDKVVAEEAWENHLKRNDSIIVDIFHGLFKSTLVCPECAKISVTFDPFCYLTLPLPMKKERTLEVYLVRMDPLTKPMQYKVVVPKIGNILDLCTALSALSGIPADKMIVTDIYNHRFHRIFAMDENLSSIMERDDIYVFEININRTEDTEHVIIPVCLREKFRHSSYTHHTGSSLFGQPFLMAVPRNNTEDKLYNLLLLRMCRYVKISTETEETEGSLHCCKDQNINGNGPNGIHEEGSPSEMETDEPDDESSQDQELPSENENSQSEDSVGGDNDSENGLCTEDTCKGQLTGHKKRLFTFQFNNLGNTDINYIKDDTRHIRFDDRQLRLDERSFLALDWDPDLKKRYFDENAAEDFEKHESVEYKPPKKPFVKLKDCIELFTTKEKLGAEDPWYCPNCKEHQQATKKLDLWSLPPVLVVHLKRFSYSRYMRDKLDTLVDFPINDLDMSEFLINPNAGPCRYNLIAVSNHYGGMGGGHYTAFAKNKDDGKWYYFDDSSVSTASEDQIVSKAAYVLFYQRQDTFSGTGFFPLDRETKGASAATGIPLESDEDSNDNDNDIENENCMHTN
Procedure, shortened: as §1

USP16 = USP16 (UniProt Q9Y5T5)
Sequence of USP16 (Q9Y5T5 whole entry, looked up): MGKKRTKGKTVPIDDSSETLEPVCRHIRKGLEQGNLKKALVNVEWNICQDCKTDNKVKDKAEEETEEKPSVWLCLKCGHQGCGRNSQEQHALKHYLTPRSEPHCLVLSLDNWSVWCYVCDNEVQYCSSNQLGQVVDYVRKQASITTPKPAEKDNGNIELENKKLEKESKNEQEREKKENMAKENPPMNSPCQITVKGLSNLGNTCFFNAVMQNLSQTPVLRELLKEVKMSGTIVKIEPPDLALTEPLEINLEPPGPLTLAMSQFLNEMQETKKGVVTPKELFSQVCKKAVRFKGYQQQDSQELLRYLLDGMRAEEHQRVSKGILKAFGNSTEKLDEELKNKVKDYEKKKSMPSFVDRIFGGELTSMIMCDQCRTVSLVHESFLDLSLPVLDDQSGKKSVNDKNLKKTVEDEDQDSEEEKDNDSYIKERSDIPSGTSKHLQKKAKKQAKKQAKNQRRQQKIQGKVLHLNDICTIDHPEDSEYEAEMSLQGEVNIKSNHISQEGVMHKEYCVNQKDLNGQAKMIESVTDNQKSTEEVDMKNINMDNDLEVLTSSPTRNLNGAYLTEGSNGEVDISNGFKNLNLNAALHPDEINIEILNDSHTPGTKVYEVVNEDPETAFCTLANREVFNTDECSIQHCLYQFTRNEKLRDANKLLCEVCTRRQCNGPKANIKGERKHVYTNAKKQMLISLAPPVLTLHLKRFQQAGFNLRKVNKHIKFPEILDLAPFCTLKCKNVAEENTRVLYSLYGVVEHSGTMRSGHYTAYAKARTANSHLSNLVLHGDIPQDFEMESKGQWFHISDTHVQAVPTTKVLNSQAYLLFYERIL
Procedure, shortened: as §1

Measured: log2 ratio of Biotin-Ahx-Ub-VS probe labelling

O=C(CCl)N1CCC(S(=O)(=O)c2ccc(F)cc2)CC1
active: UCHL1 -1.14
inactive: OTUD6B -0.129 | OTUD7B -0.758 | PRPF8 -0.03 | PSMD7 -0.129 | UCHL3 0.498 | UCHL5 -0.128 | USP10 -0.175 | USP15 -0.327 | USP16 0.341
